In PubChem BioAssay AID1963322 (National Center for Advancing Translational Sciences (NCATS), 2024) one finds Potency data, which are given here for 40 compounds.

Each structure is given as a SMILES string. Records with an inconclusive call do not appear. A call without a number means that no potency is given here. Active and inactive are the calls of the source. Calls follow the shape of the full dose curve.

For the test, the target named is cAMP-dependent protein kinase catalytic subunit alpha (Homo sapiens) (UniProt P17612). Kind of test: Protein Kinase A (PKA-HiBiT) SDR gain of signal screen. To be noted: PKA-HiBiT structural dynamics response (SDR), luminescence gain of signal; series mostly up to 32.9 µM. An excerpt: National Center for Advancing Translational Sciences (NCATS),
National Institute of Health (NIH), Maryland
Discovery and optimization of novel protein-binding ligands underlies many of the methods and applications of biology, drug discovery, clinical diagnostics, and environmental toxicology. Assays for detecting the interaction of, for example, a molecule with a macromolecular target also referred to here as the target of interest (TOI) is dependent on a compatible output technology. Depending on the nature and knowledge surrounding the TOI, whether a receptor, enzyme, regulatory subunit or scaffold, or a sequence-defined nucleic acid folded into a complex tertiary structure, assay strategies can vary widely.
Here we exploit ligand-biased changes in the structural dynamics of the target protein to control reporter alpha complementation allowing a non-competitive, non-functional, non-separation measure of ligand-target interaction.
Using a chemical library of >1,200 compounds enriched for scaffolds known to be associated with the inhibition of firefly luciferase (FLuc) activity (PubChem AIDs 2309) we first illustrate and compare the Structural Dynamics Response (SDR) assay vs. the standard functional FLuc enzyme assay (2). Secondly, we show the specificity and sensitivity of the SDR for the Abelson tyrosine kinase (ABL1) compared to the serine/threonine protein kinase A, using an enriched chemical library of 128 compounds selected, in part, for activity annotated with ABL1 kinase activity using the Pharos database (3).
(1) A. S. Dixon et al., NanoLuc Complementation Reporter Optimized for Accurate Measurement of Protein Interactions in Cells. ACS Chem Biol 11, 400-408 (2016).
Chemistry & Biology, 19, 1060 - 1072 (2012).
(3) K. J. Kelleher et al., Pharos 2023: an integrated resource for the understudied human proteome. Nucleic Acids Res 51, D1405-D1416 (2023).
PROTOCOL TABLE (as described by Inglese J, Shamu CE and Guy RK. 2007)
SEQUENCE No. (e.g., 1, 2, 3, etc.); […] (e.g., C. elegans, Compounds, Incubation, Read, etc.); VALUE and DESCRIPTION.
1. Reagent. Dispense 4 uL PKA-N-HiBiT enzyme per well at a final enzyme concentration of 10 nM in buffer into columns 2-48 of four replicate Greiner 1536-well white,solid bottom high base, medium plates per assay. Dispense respective buffer without enzyme at 4 uL/well in column 1 of assay plates using BioRaptr 2.
2. Compounds. Library compounds added at 23 nL/well by pin transfer. DMSO neutral control and H-89 positive control added at 25 nL/well, transfer by Mosquito dispenser.
3. Incubation. Incubate enzyme and compounds at room temperature for 30 min, protect from light.
4. Reagent. (SDR assay) Add 3 uL/well of Nano-Glo HiBiT reagent (Promega) to assay plates.
5. Incubation. (SDR assay) Incubate enzyme solution HiBiT reagent at room temperature for 10 min, protected from light.
6. Detector. (SDR assay) Luminescence measured using CCD-based camera (ViewLux) with settings as follows: Exposure, 1 sec; Gain, High; Speed, Slow; Binning, 2X.
Background: With HiBiT, luminescence reflects the tagged protein that the partner subunit can reach.
As for `CN1CCN(C2CCC(n3cc(-c4ccc(Oc5ccccc5)cc4)c4c(N)ncnc43)CC2)CC1` (stereo not given), the Potency result is “inactive”.

As for `Nc1ncc(-c2cnn(CCO)c2)c2scc(-c3ccc(NC(=O)Nc4cccc(F)c4)cc3)c12`, the Potency entry was “inactive”.

Turning to `Cc1c(Cl)cccc1S(=O)(=O)Nc1nc(NCCc2ccccc2)nc2c1CN(Cc1ccccc1)CC2`, the Potency entry is “inactive”.

Regarding `Cc1cc(O)c2c(c1)C(=O)c1cc(O)cc(O)c1C2=O`, the Potency result is “inactive”.

Take `CO[C@H]1/C=C/O[C@@]2(C)Oc3c(C)c(O)c4c(O)c(c(/C=N\N5CCN(C6CCCC6)CC5)c(O)c4c3C2=O)NC(=O)/C(C)=C\C=C\[C@H](C)[C@H](O)[C@@H](C)[C@@H](O)[C@@H](C)[C@H](OC(C)=O)[C@@H]1C`: the Potency entry was “inactive”.

Turning to `CCOc1ccn(-c2ccc(F)cc2)c(=O)c1C(=O)Nc1ccc(Oc2ccnc(N)c2Cl)c(F)c1`, the Potency is 0.813 µM (active).

For `Cc1cccc(/C=N/Nc2cc(N3CCOCC3)nc(OCCc3ccccn3)n2)c1`, the Potency entry is “inactive”.

For `Oc1ccc(-c2ccc(-c3cc(Nc4cccc(CNC5CC5)c4)n[nH]3)cc2)c(O)c1`, the Potency is 10.7 µM (active).

Turning to `COc1cc2nccc(Oc3ccc(NC(=O)Nc4ccc(F)cc4F)c(F)c3)c2cc1OC`, the Potency entry is “inactive”.

Take `COc1cc(N2CCN(C)CC2)ccc1Nc1nc(N)c(C(=O)c2c(Cl)cccc2Cl)s1`: the Potency entry was “inactive”.

As to `CCCCNc1ncc2c(-c3ccc(S(=O)(=O)N4CCOCC4)cc3)nn(C3CCC(O)CC3)c2n1` (stereo not given), the Potency result is “inactive”.

For the compound `O=c1c(O)c(-c2ccc(O)c(O)c2)oc2cc(O)cc(O)c12`, the Potency result was “inactive”.

Consider `Nc1nc(NCCNc2ncc(-n3ccnc3)c(-c3ccc(Cl)cc3Cl)n2)ccc1[N+](=O)[O-]`, for which the Potency result is “inactive”.

As to `COc1ccc(S(=O)(=O)N(C(C)=O)c2ccccc2/C=C/c2cc[n+]([O-])cc2)cc1`, the Potency entry was “inactive”.

As to `O=C(Nc1cc(C(F)(F)F)ccc1N1CCCCC1)c1ccncc1`, the Potency result is “inactive”.

As to `c1cc(-c2cc(C3CCNCC3)[nH]n2)ccn1`, the Potency was 3.62 µM (active).

Consider `C=CC(=O)N1CCC[C@@H](n2nc(-c3cccc(C(=O)Nc4ccc(C(C)C)c(C)c4)c3)c3c(N)ncnc32)C1`, for which the Potency entry was “inactive”.

As to `CCn1c(=O)c(-c2ccc(Cl)cc2Cl)cc2cnc(Nc3ccc(N4CCNCC4)c(F)c3)nc21`, the Potency entry is “inactive”.

Take `COc1cc2ncnc(Nc3ccc(F)c(Cl)c3)c2cc1OCCCN1CCOCC1`: the Potency result was “inactive”.

Take `NC1CCC(Nc2nc(Nc3ccc(C(=O)N4CCCCC4)cc3)c3ncn(-c4cccc(F)c4)c3n2)CC1` (stereo not given): the Potency was 11.5 µM (active).

For `Cc1cn(-c2cc(F)cc(NC(=O)c3ccc(C)c(Nc4nccc(-c5cccnc5)n4)c3)c2)cn1`, the Potency entry is “inactive”.

For the compound `CCN(CC)CCOc1ccc(Nc2ncc3cc(-c4c(Cl)cccc4Cl)c(=O)n(C)c3n2)cc1`, the Potency entry was “inactive”.

Take `Cc1cc(Nc2ncc3c(n2)N(C)C(=O)N(c2cc(NC(=O)c4cccc(C(F)(F)F)c4)ccc2C)C3)n(C)n1`: the Potency entry is “inactive”.

`Cn1ncc(NC(=O)c2nc(-c3c(F)cccc3F)sc2N)c1N1CC[C@@H](N)[C@H](F)CC1`: the Potency is 0.7 µM (active).

In the case of `Nc1ncccc1-c1nc2ccc(-c3ccccc3)nc2n1-c1ccc(C2(N)CCC2)cc1`, the Potency entry is “inactive”.

Regarding `Nc1nc(Nc2ccc(S(N)(=O)=O)cc2)n(C(=S)Nc2c(F)cccc2F)n1`, the Potency was 11.1 µM (active).

As for `Cc1cc(Nc2ncc3cc(-c4c(Cl)cccc4Cl)c(=O)n(C)c3n2)ccc1F`, the Potency entry is “inactive”.

Turning to `Cc1nc2ccc(-n3ncc(C(=O)c4cc5ccccc5[nH]4)c3N)cc2[nH]1`, the Potency result is “inactive”.

Take `COc1ccc2c(Oc3ccc(NC(=O)c4c(C)n(CC(C)(C)O)n(-c5ccccc5)c4=O)nc3)ccnc2c1`: the Potency entry was “inactive”.

`C=CC(=O)Nc1cccc(Oc2nc(Nc3ccc(N4CCN(C)CC4)cc3OC)ncc2Cl)c1`: the Potency result was “inactive”.

For the compound `COc1ccc(CNC(=O)Nc2ncc([N+](=O)[O-])s2)cc1`, the Potency result was “inactive”.

On to `Cc1ccc(NC(=O)N2CCN(c3nc(N)nc4sc(-c5cccnc5)nc34)CC2)cc1`, for which the Potency entry is “inactive”.

Regarding `CCCS(=O)(=O)Nc1ccc(F)c(C(=O)c2c[nH]c3ncc(Cl)cc23)c1F`, the Potency result was “inactive”.

In the case of `CNS(=O)(=O)c1ccc2c(c1)/C(=C/c1[nH]c3c(c1CCCN1CCN(C)CC1)CCCC3)C(=O)N2`, the Potency entry was “inactive”.

As for `CC(C)(NS(=O)(=O)c1ccc2c(Cl)cnc(N=C(N)N)c2c1)C(=O)O`, the Potency result is “inactive”.

On to `C=CC(=O)N1CCC(Oc2cc3c(Nc4ccc(Cl)c(Cl)c4F)ncnc3cc2OC)CC1`, for which the Potency result was “inactive”.

As to `CN1CCN(c2ccc(Nc3ncc4cc(C#N)c(=O)n(C5CCCC5)c4n3)cc2)CC1`, the Potency result is “inactive”.

In the case of `CCCCCCCCCCCCc1ccc(S(=O)(=O)Nc2nncs2)cc1`, the Potency entry is “inactive”.

In the case of `Cc1cccc(C)c1-n1c(=O)c2cnc(Nc3ccc(N4CCN(C)CC4)cc3)nc2n2c3ccccc3nc12`, the Potency result is “inactive”.

`C#Cc1cccc(Nc2ncnc3cc4c(cc23)OCCOCCOCCO4)c1`: the Potency result is “inactive”.
